Compounds without any hit were thinned out: in the full panel of roughly 83,000, 20% have a hit.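 Cell lines were cultured in 96-well plates, exposed to a single compound concentration, and assessed for percent growth 48 hours later.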 Unmarked numbers belong to inactive results. Activity calls are given as the source filed them. Rule for the calls: active = growth percent below 10; inactive = the rest.
What was measured:
Assay in all cases: NCI-60 one-dose screen, 48 h (100 = growth as untreated, 0 = no growth, -100 = all killed)
Settings in all cases: 10 µM unless noted
[1] = system: NCI-H23 lung
[2] = system: NCI-H226 lung
[3] = system: NCI-H322M lung
[4] = system: HOP-62 NSCLC
[5] = system: NCI-H460 lung
[6] = system: HOP-92 NSCLC
[7] = system: NCI-H522 lung
[8] = system: A549/ATCC NSCLC
[9] = system: 786-0 renal
[10] = system: COLO 205 colon
[11] = system: DU-145 prostate
[12] = system: K-562 leukemia
[13] = system: MALME-3M melanoma
[14] = system: MDA-MB-231 breast
[15] = system: RXF 393 renal
[16] = system: SF-268 CNS
[17] = system: SF-295 CNS
[18] = system: SF-539 CNS
[19] = system: UACC-257 melanoma
[20] = system: M14 melanoma

SMILES	growth [1]	growth [2]	growth [3]	growth [4]	growth [5]	growth [6]	growth [7]	growth [8]	growth [9]	growth [10]	growth [11]	growth [12]	growth [13]	growth [14]	growth [15]	growth [16]	growth [17]	growth [18]	growth [19]	growth [20]
O=C(N/N=C/c1ccc(B(O)O)s1)c1[nH]c2ccc(Br)cc2c1-c1ccccc1	-94.9% (active)	-45.2% (active)	-79.1% (active)	-69.8% (active)	-76% (active)	-60.2% (active)	-83% (active)	-62.8% (active)	-66.2% (active)	-81.8% (active)	-56.4% (active)	2.64% (active)	-96.2% (active)	-88.1% (active)	-94.3% (active)	-37.2% (active)	-98.1% (active)	-98.8% (active)	-77.4% (active)	-67.4% (active)
O=C(c1ccc(O)cc1)C1[C@H](c2ccccc2Br)[C@@H](c2ccccc2)NC12C(=O)Nc1ccccc12 (stereo not given in full)	34.3%	53.3%	61.6%	59.8%	33.1%	38.8%	-21.1% (active)	22.9%	28.8%	28%	63.1%	29.4%	71.6%	41%	20.8%	49.1%	27.9%	55%	45.8%	58.6%
COc1ccc(N=Nc2c(N)nn3c(N)c(C#N)c(-c4ccc(F)cc4)nc23)cc1	39.7%	55%	77%	59.6%	61.1%	-3.02% (active)	40.7%	86.8%	32%	105%	58.8%	68.6%	48.7%	-9.82% (active)	35.1%	61.2%	63%	-5.21% (active)	105%	80.2%
COc1cc(-c2ccc3ncnc(N4CCc5ccc(Cl)cc54)c3c2)cnc1Cl	19.9%	18.8%	15.9%	50.2%	12.4%	-0.319% (active)	38.6%	34.7%	14.1%	32.1%	10.6%	23.1%	34.9%	30.8%	-4.17% (active)	40.2%	35%	24.8%	59.2%	29.8%
CNc1nc2ccccc2n2c(-c3ccc(O)c(O)c3)cnc12	16.1%	-14.9% (active)	38.8%	26.5%	3.63% (active)	13.9%	-39.6% (active)	15.9%	24.7%	-54.3% (active)	2.32% (active)	11.1%	16%	20.9%	-4.31% (active)	5.12% (active)	11%	-43% (active)	57.1%	-1% (active)
O=C1Nc2cc(-c3ccc(NS(=O)(=O)c4ccc([N+](=O)[O-])cc4)cc3)ccc2/C1=C/c1ccc[nH]1	3.29% (active)	-12.3% (active)	62.2%	0.132% (active)	3.96% (active)	-29.9% (active)	-5.99% (active)	-31.9% (active)	-8.24% (active)	-31.8% (active)	-44.9% (active)	12.6%	-0.842% (active)	12.3%	-44.3% (active)	46.6%	-32.7% (active)	-54.4% (active)	4.04% (active)	-13.9% (active)
COc1ccc2[nH]c(O)c(N=Nc3nc(-c4ccc(Cl)cc4)cs3)c2c1	-33.7% (active)	-54.3% (active)	12.8%	-26.6% (active)	-31.4% (active)	-38.8% (active)	-26.4% (active)	-60.8% (active)	-86.6% (active)	-76.9% (active)	4.95% (active)	12.1%	-63.5% (active)	17.6%	-90% (active)	-9.32% (active)	-46% (active)	-60.5% (active)	9.82% (active)	-9.9% (active)
COc1ccc(Nc2ncnc3sc4c(c23)CCN(Cc2ccccc2)C4)cc1	91.8%	84.3%	93.7%	81.9%	71%	85.7%	63.2%	77.3%	76.4%	106%	94.3%	45.3%	107%	87.5%	74.6%	66.1%	67.6%	91.3%	94.6%	81.1%
CCCn1c(NC(=O)c2cccc(C(N)=O)c2)nc2ccc(CN3CCCCC3)cc21	89.8%	102%	82%	105%	81.9%	84.4%	94.1%	99.8%	12%	97.4%	87.1%	85.8%	92.4%	126%	46.4%	107%	106%	106%	121%	-6.41% (active)
COc1ccc(-c2nc3ccccc3n2CC(=O)N=Nc2c(O)[nH]c3ccc(Br)cc23)cc1	78.8%	100%	103%	69.8%	80.6%	79.8%	67.4%	98.2%	97.3%	83%	33.7%	35.3%	79.3%	57.5%	64.3%	96%	81.1%	87.9%	120%	77.4%
CN1CCc2c(sc3ncnc(N/N=C/c4cccc(Cl)c4Cl)c23)C1	-6.68% (active)	134%	77.3%	-38.2% (active)	-71.1% (active)	58.4%	68.8%	-70.1% (active)	-16.1% (active)	-80.3% (active)	-5.42% (active)	-7.35% (active)	87.5%	-43.4% (active)	27.3%	43.1%	-72.5% (active)	-91.8% (active)	76.5%	64.5%
Cc1ccc2c(c1)nc(-c1ccccc1)n2CC(=O)N=Nc1c(O)[nH]c2ccc(Cl)cc12	-66% (active)	-53.5% (active)	-53.8% (active)	-79.7% (active)	-68.9% (active)	-74.2% (active)	-75% (active)	-18.7% (active)	-92% (active)	-87.6% (active)	-38% (active)	-3.37% (active)	-28.6% (active)	-80.5% (active)	-88.4% (active)	2.28% (active)	-62.4% (active)	-90.3% (active)	-28.2% (active)	-28.4% (active)
O=C1Nc2cc(-c3ccc(NS(=O)(=O)c4ccc(-c5ccccc5)cc4)cc3)ccc2/C1=C/c1ccc[nH]1	4.1% (active)	66.5%	47.3%	75.9%	3.38% (active)	16.1%	-11.8% (active)	10.5%	58.4%	0.446% (active)	-11.5% (active)	18.8%	50%	63.9%	-37.3% (active)	75.8%	30.9%	37.4%	58.9%	38%
COc1ccc(NC(=O)N/N=C/c2c[nH]c3ccccc23)cc1	40%	34.7%	43.2%	44.1%	14.9%	69.5%	-34.7% (active)	45.6%	44.8%	4.05% (active)	27.6%	17.8%	61.9%	44.7%	20.2%	55.7%	16.4%	-13.6% (active)	72.9%	29.7%
C#CCN(C)CCCOc1ccc(N(CC)C(=O)c2cc(C(C)C)c(O)cc2O)cc1Cl	-5.94% (active)	-13.8% (active)	23.4%	26%	-52.4% (active)	-44.6% (active)	-14.9% (active)	15.9%	21.6%	4.62% (active)	1.4% (active)	-26.6% (active)	-51.5% (active)	-45.3% (active)	2.57% (active)	28.2%	-2.79% (active)	6.42% (active)	-11.6% (active)	-45.8% (active)
